Results with a measured potency or affinity are listed apart.

Sequence of Protein translocase subunit SecA (Escherichia coli (strain K12)) (P10408 whole entry): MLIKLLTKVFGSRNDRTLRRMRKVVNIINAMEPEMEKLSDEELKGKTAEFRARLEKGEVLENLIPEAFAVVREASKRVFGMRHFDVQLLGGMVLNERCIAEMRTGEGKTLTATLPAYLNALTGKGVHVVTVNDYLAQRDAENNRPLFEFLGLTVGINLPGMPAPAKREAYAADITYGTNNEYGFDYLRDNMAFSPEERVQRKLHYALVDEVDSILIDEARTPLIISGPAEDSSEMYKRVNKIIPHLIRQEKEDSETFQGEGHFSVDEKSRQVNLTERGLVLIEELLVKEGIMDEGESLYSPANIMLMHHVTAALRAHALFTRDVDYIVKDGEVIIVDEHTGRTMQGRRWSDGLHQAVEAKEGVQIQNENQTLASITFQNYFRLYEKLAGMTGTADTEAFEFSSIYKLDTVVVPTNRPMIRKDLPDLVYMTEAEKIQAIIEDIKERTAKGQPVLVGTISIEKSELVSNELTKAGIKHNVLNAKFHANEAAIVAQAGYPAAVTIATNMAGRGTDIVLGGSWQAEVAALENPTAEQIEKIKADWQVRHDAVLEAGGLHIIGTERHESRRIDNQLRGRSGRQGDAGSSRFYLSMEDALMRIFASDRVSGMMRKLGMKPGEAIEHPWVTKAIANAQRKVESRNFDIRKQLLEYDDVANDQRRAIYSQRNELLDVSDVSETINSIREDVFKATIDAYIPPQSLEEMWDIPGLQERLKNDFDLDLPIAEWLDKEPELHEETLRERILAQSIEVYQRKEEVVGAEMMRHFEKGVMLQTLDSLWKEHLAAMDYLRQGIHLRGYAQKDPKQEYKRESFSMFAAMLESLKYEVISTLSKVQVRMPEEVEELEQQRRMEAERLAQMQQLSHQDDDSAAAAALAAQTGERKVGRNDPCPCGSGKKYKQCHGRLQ

This experiment addresses Protein translocase subunit SecA (Escherichia coli (strain K12)) (UniProt P10408). The experiment can be described thus: Assay to Identify E. coli SecA ATPase Inhibitors. It counts as functional. Further details: scale not given: direction of the effect not stated beside the values. As to conditions: 30 µM.
For `COCCc1ncc(CN2CCC(Oc3ccccc3C)CC2)cn1`, the Percent Effect was -2.3%.
Regarding `COCCCN1CC2(CCCCN2C(=O)c2ccsc2)CC1=O` (stereo not given), the Percent Effect was 0.227%.
The figure for `CCc1nc(C2CCCN2CCn2cncn2)no1` (stereo not given) is -1.22%.
Turning to `O=C(NCCOc1ccc(Cl)cc1)N1CCS(=O)(=O)CC1`, the Percent Effect is -5.3%.
For `COC(=O)CC(c1ccccc1)c1oc(C)cc(=O)c1O` (stereo not given), the Percent Effect was -10.4%.
On to `COc1ncccc1CNC(=O)c1cccc(C)n1`, for which the Percent Effect is -0.149%.
Regarding `CC(C)CN(Cc1nc2c(cnn2C)c(=O)[nH]1)C(C)C`, the Percent Effect was -1.52%.
In the case of `CC(C)C(=O)N1CCC2(CCCN(CCOc3ccccc3)C2)C1` (stereo not given), the Percent Effect was -6.57%.
As for `Cc1ccc(-c2nc(CCNC(=O)NC3CCN(C)CC3)co2)cc1`, the Percent Effect is -4.38%.
Take `COc1ccc(CNCc2ccnc(N3CCCCC3)c2)cc1OC`: the Percent Effect was -2.73%.
In the case of `COc1ccc(CC(=O)N2C[C@@H]3COC[C@]3(CN(C)C)C2)cc1`, the Percent Effect was -3.95%.
As to `CC(=O)N1N=C(c2ccccc2)OC1C(=O)NCCc1cccc(Cl)c1` (stereo not given), the Percent Effect was determined as 4.91%.
With `Cc1cnn(CC2CN(CC(=O)N(C)Cc3cccs3)CCO2)c1` (stereo not given), the Percent Effect was -1.07%.
With `O=C(CC1CCCC1)N1C[C@@H]2CCN(c3cccnc3)C[C@@H]2C1`, the Percent Effect was -3.01%.
As for `COc1ccc(CN2CCC3(CC(Nc4ccncn4)C3)C2)c(OC)c1` (stereo not given), the Percent Effect is -3.35%.
In the case of `Cc1nn(C)c(N(C)C)c1CNCCNS(C)(=O)=O`, the Percent Effect is -1.65%.
Take `Cc1cc(-c2nn(C)c(Cl)c2CN2Cc3ccccc3C(O)C2)no1` (stereo not given): the Percent Effect is -0.14%.
`CCc1nnc(CN2CCCC(c3cc(C(F)(F)F)[nH]n3)C2)o1` (stereo not given): the Percent Effect is -0.463%.
Regarding `CC[C@@H]1N(Cc2ccsc2)CCC[C@]12CCC(=O)N2CCOC`, the Percent Effect was -4.26%.
Take `CC(c1nc(C2CC2)no1)N1CCN(Cc2ccsc2)CC1` (stereo not given): the Percent Effect is -4.58%.
As for `COc1cccc(OC)c1C(=O)N1CCN(c2ccccc2F)CC1`, the Percent Effect worked out at 0.59%.
As for `O=C(NCC1CC1)C1=NOC2(CCN(S(=O)(=O)c3cccs3)C2)C1` (stereo not given), the Percent Effect is -2.62%.
Consider `Cc1ncc(S(C)(=O)=O)c(C2CCCNC2)n1` (stereo not given), for which the Percent Effect was -0.171%.
Take `O=C(NCCc1cccnc1)N1CCCC1c1ccsc1` (stereo not given): the Percent Effect is -6.89%.
`CNC(=O)[C@@H]1C[C@H]2CN(Cc3ccco3)C[C@H]2N1C`: the Percent Effect is -3.02%.
Take `Cc1ccc(Oc2ccc(NC(=O)NCC3CCOC3)cn2)cc1C` (stereo not given): the Percent Effect was -2.89%.
With `O=C(Cc1n[nH]c2ccccc12)N1CCC(Nc2cccnn2)CC1`, the Percent Effect is -6.35%.
With `Cc1cc(C2CCCN(C(=O)c3c(C)nn4cccnc34)C2)n[nH]1` (stereo not given), the Percent Effect is -3.7%.
On to `CC(C)c1nc(C2CCCN2CC(=O)Nc2nncs2)no1` (stereo not given), for which the Percent Effect is -6.03%.
Turning to `CCn1ccnc1CN1CCN(CC(O)c2ccccc2)CC1` (stereo not given), the Percent Effect is -1.54%.
As to `CO[C@@H]1CCN(C(=O)c2ccccn2)[C@H]1Cc1ccccc1`, the Percent Effect was -0.453%.
Take `Cc1noc(C(C)C)c1C(=O)NCCN1CCCCCC1=O`: the Percent Effect was 0.794%.
For `Cc1noc(C)c1CC(=O)OCC(=O)N1CCc2sccc2C1`, the Percent Effect was -3.42%.
Regarding `COCc1nc(C(=O)N2CCCC(n3cccn3)C2)cs1` (stereo not given), the Percent Effect is -1.77%.
Take `COCCN1CCCN(C(=O)NC(C)Cn2ccnc2)CC1` (stereo not given): the Percent Effect came out at 0.718%.
In the case of `CC(C)(C)n1ncc2c1NC(=O)CC2c1ccsc1` (stereo not given), the Percent Effect is -1.95%.
Regarding `O=C(NCCO)c1ccn(-c2ccc3ccccn23)n1`, the Percent Effect was -3.79%.
For `COc1ncccc1CNC(=O)c1cccnc1O`, the Percent Effect was -1.81%.
`CCc1cc(O)nc(C2CCCN2C(=O)c2cc(C)no2)n1` (stereo not given): the Percent Effect is -0.0921%.
Regarding `O=C(NC[C@]1(O)CN(Cc2ccccc2F)C[C@H]1O)c1ccccn1`, the Percent Effect was -1.11%.

For the origin of these results see ChEMBL document CHEMBL3988442, “University of Dundee, Small-Polar-MMV Screening Library” (2021).
